# In PubChem BioAssay:
# “And” between values parts separate entries of the source, which are not always exact repeats. Equal values may be shown once. Inconclusive results are not listed. The source made the active and inactive calls.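 How the source made its calls, unless noted: active means normalized viability below 100% at a tested concentration; inactive means the rest.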
# Experiments:
# [1] = modulation of C. elegans fzo-1 (AID 1259413; call rule not given here;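 further: fzo-1 mutant C. elegans worms in liquid wells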); details: C. elegans fzo-1 modulator screen, mean read-out; stronger effect = higher value
# [2] = EMT-state selective cytotoxicity in co-culture – imaging, PC-3E GFP, TEM4-18 mCherry, primary screen (AID 1345086;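 active means compounds killing one labelled cell type while sparing the other, by normalised counts and ratio limits, not self-fluorescent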;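 on all read-outs here: cells exposed to compound for 72 h before imaging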;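 on red/green cell ratio (normalised): normalised mesenchymal count divided by normalised epithelial count so high means epithelial killing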); details: PC-3E GFP / TEM4-18 mCherry co-culture, imaging cell counts, at 1 µM; for red/green cell ratio (normalised): actives lie on both sides, counts scaled to control wells, 1 = unselective
# [3] = system: Aerobactin synthetase IucA (Klebsiella pneumoniae); assay: inhibition of K. pneumoniae IucA enzyme – biochemical, Tocris library, absorbance (AID 1345561; call rule not given here;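 further: 100% = enzyme without compound and 0% = no enzyme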); details: purified IucA enzyme assay, absorbance (OD) read-out; stronger effect = lower value;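 tested at 8 µM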
# [4] = blockers of cellular phospholipid synthesis – cell-based, LOPAC library, screen 4, primary screen (AID 1347384; call rule not given here); details: animal cells, phospholipid biosynthesis inhibition screen; at 10 µM
# [5] = MELAS cybrid and Rieske KO viability enhancers – cell-based, MELAS cybrids, Rieske KO mouse fibroblasts, CellTiter-Glo, primary screen (AID 1508586;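 active means mean z-score across replicates of 1.96 or higher in either the MELAS or the Rieske mutant cell line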;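 further: z relative to plate mean and SD of compound and empty wells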); details: low glucose
# [6] = viability loss in pontine glioma line – cell-based, SU-DIPG-XVII, MIPE5.0, CellTiter-Glo, qHTS, dose response (AID 1347060; cut-off not given, nearly all actives have AC50 up to about 26 µM); details: CellTiter-Glo ATP luminescence
# [7] = viability loss in pontine glioma line – cell-based, SU-DIPG-XIII, MIPE4.0, CellTiter-Glo, qHTS, dose response (AID 1347061; cut-off not given, nearly all actives have AC50 up to about 37 µM;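 further: cells exposed to compound for 48 hours before readout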); details: CellTiter-Glo ATP luminescence
# [8] = viability loss in pontine glioma line – cell-based, JHH-DIPG-1, MIPE4.0, CellTiter-Glo, qHTS, dose response (AID 1347062; cut-off not given, nearly all actives have AC50 up to about 27 µM); details: JHH-DIPG-1 viability, CellTiter-Glo ATP luminescence
# [9] = viability loss in pontine glioma line – cell-based, SU-DIPG-IV, MIPE4.0, CellTiter-Glo, qHTS, dose response (AID 1347063; cut-off not given, nearly all actives have AC50 up to about 30 µM;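 further: compound exposure lasted 48 hours before the viability readout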); details: CellTiter-Glo ATP luminescence
# [10] = viability loss in pontine glioma line – cell-based, SU-DIPG-XIII, MIPE5.0, CellTiter-Glo, qHTS, dose response (AID 1347064; cut-off not given, nearly all actives have AC50 up to about 23 µM); details: CellTiter-Glo ATP luminescence
# [11] = viability loss in pontine glioma line – cell-based, SU-DIPG-XXV, MIPE5.0, CellTiter-Glo, qHTS, dose response (AID 1347065; cut-off not given, nearly all actives have AC50 up to about 26 µM;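 further: cells exposed to compound for 48 hours before ATP readout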); details: CellTiter-Glo ATP luminescence
# [12] = growth inhibition of DIPG cells – cell-based, MIPE4.0 library, CellTiter-Glo luminescence, qHTS (AID 1347066; cut-off not given, nearly all actives have AC50 up to about 30 µM;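 further: cells exposed to compound for 48 hours before readout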); details: SU-DIPG-VI viability, CellTiter-Glo ATP luminescence
# [13] = JHH-DIPG-1 glioma cell viability, MIPE5.0 library, CellTiter-Glo luminescence, qHTS (AID 1347067; cut-off not given, nearly all actives have AC50 up to about 26 µM;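 further: cells exposed to compound for 48 hours before readout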); details: JHH-DIPG-1 glioma viability, CellTiter-Glo ATP luminescence
# [14] = growth inhibition of DIPG cells – cell-based, MIPE5.0 library, qHTS (AID 1347068; cut-off not given, nearly all actives have IC50 up to about 30 µM); details: SU-DIPG-XXV viability
# [15] = compounds altering HSF1 focus formation in cells – imaging, Selleck Cancer Library (AID 1347162; in the data active means plate-normalised HSF1 focus index below about 0.46); details: human cells, HSF1 nuclear foci imaging, at 10 µM; SSMD: measured here: HSF1 foci SSMD mean; cell count: measured here: cell number; plate-normalised HSF1 focus index: stronger effect = lower value
# [16] = drug combination growth inhibition, ovarian cancer – cell-based, oncology-focused library, rucaparib conditional, profiling panel (AID 1508598); details: patient-derived ovarian cancer cells, CellTiter-Glo viability, 144 h, stronger effect = lower value
# [17] = measured here: epithelial PC-3E GFP cell survival
# [18] = measured here: mesenchymal TEM4-18 mCherry cell survival
# [19] = MELAS cybrid survival, CellTiter-Glo 48 h, stronger effect = higher value
# [20] = Rieske KO mouse fibroblast survival, CellTiter-Glo 72 h
compound,measurement,setting,value
O=C1CC2(CCCC2)CC(=O)N1CCCCN1CCN(c2ncccn2)CC1,mean signal,[1],228 (inactive)
same,red/green cell ratio (normalised),[2],1.04 (inactive)
same,normalised cell number,[2]; [17],1.05
same,normalised cell number,[2]; [18],1.09
same,remaining activity,[3],109% (inactive)
same,outcome,[4],inactive
same,z-score,[5]; [19],0.0234 (inactive) and -0.506 (inactive) and -2.15 (inactive)
same,z-score,[5]; [20],-3.18 and -0.781 and 0.669
CCCN1CCCC[C@H]1C(=O)Nc1c(C)cccc1C,mean signal,[1],274 (inactive)
Cn1nnc2c(C(N)=O)ncn2c1=O,mean signal,[1],230 (inactive)
same,red/green cell ratio (normalised),[2],1.08 (inactive)
same,normalised cell number,[2]; [17],1.03
same,normalised cell number,[2]; [18],1.11
same,remaining activity,[3],102% (inactive)
same,outcome,[6],inactive
same,outcome,[7],inactive
same,outcome,[8],inactive
same,outcome,[9],inactive
same,outcome,[10],inactive
same,outcome,[11],inactive
same,outcome,[12],inactive
same,outcome,[13],inactive
same,outcome,[14],inactive
same,SSMD,[15],1.56
same,cell count,[15],7070
same,plate-normalised HSF1 focus index,[15],1.09 (inactive)
same,z-score,[5]; [19],-0.452 (inactive) and 0.68 (inactive) and -0.709 (inactive)
same,z-score,[5]; [20],0.371 and -0.0371 and -0.913
same,viability,"[16]; at 0.000305 µM, OCI-C5x cells, with rucaparib 10 µM, 100% = cells with rucaparib alone",103% (inactive)
same,viability,"[16]; at 0.000305 µM, OCI-C5x cells, without rucaparib",108% (inactive)
same,viability,"[16]; at 0.000305 µM, OCI-P5x cells, with rucaparib 20 µM, 100% = cells with rucaparib alone",91% (active)
same,viability,"[16]; at 0.000305 µM, OCI-P5x cells, without rucaparib",88.3% (active)
same,viability,"[16]; at 0.00122 µM, OCI-C5x cells, with rucaparib 10 µM, 100% = cells with rucaparib alone",103% (inactive)
same,viability,"[16]; at 0.00122 µM, OCI-C5x cells, without rucaparib",109% (inactive)
same,viability,"[16]; at 0.00122 µM, OCI-P5x cells, with rucaparib 20 µM, 100% = cells with rucaparib alone",108% (inactive)
same,viability,"[16]; at 0.00122 µM, OCI-P5x cells, without rucaparib",98.5% (active)
same,viability,"[16]; at 0.00488 µM, OCI-C5x cells, with rucaparib 10 µM, 100% = cells with rucaparib alone",113% (inactive)
same,viability,"[16]; at 0.00488 µM, OCI-C5x cells, without rucaparib",110% (inactive)
same,viability,"[16]; at 0.00488 µM, OCI-P5x cells, with rucaparib 20 µM, 100% = cells with rucaparib alone",110% (inactive)
same,viability,"[16]; at 0.00488 µM, OCI-P5x cells, without rucaparib",101% (inactive)
same,viability,"[16]; at 0.0195 µM, OCI-C5x cells, with rucaparib 10 µM, 100% = cells with rucaparib alone",118% (inactive)
same,viability,"[16]; at 0.0195 µM, OCI-C5x cells, without rucaparib",108% (inactive)
same,viability,"[16]; at 0.0195 µM, OCI-P5x cells, with rucaparib 20 µM, 100% = cells with rucaparib alone",106% (inactive)
same,viability,"[16]; at 0.0195 µM, OCI-P5x cells, without rucaparib",106% (inactive)
same,viability,"[16]; at 0.0781 µM, OCI-C5x cells, with rucaparib 10 µM, 100% = cells with rucaparib alone",102% (inactive)
same,viability,"[16]; at 0.0781 µM, OCI-C5x cells, without rucaparib",101% (inactive)
same,viability,"[16]; at 0.0781 µM, OCI-P5x cells, with rucaparib 20 µM, 100% = cells with rucaparib alone",112% (inactive)
same,viability,"[16]; at 0.0781 µM, OCI-P5x cells, without rucaparib",104% (inactive)
same,viability,"[16]; at 0.313 µM, OCI-C5x cells, with rucaparib 10 µM, 100% = cells with rucaparib alone",101% (inactive)
same,viability,"[16]; at 0.313 µM, OCI-C5x cells, without rucaparib",104% (inactive)
same,viability,"[16]; at 0.313 µM, OCI-P5x cells, with rucaparib 20 µM, 100% = cells with rucaparib alone",111% (inactive)
same,viability,"[16]; at 0.313 µM, OCI-P5x cells, without rucaparib",109% (inactive)
same,viability,"[16]; at 1.25 µM, OCI-C5x cells, with rucaparib 10 µM, 100% = cells with rucaparib alone",108% (inactive)
same,viability,"[16]; at 1.25 µM, OCI-C5x cells, without rucaparib",90.4% (active)
same,viability,"[16]; at 1.25 µM, OCI-P5x cells, with rucaparib 20 µM, 100% = cells with rucaparib alone",106% (inactive)
same,viability,"[16]; at 1.25 µM, OCI-P5x cells, without rucaparib",110% (inactive)
same,viability,"[16]; at 5 µM, OCI-C5x cells, with rucaparib 10 µM, 100% = cells with rucaparib alone",96.4% (active)
same,viability,"[16]; at 5 µM, OCI-C5x cells, without rucaparib",92.7% (active)
same,viability,"[16]; at 5 µM, OCI-P5x cells, with rucaparib 20 µM, 100% = cells with rucaparib alone",95.5% (active)
same,viability,"[16]; at 5 µM, OCI-P5x cells, without rucaparib",114% (inactive)
COc1ccc2nc(S(=O)Cc3ncc(C)c(OC)c3C)[nH]c2c1 (stereo not given),mean signal,[1],241 (inactive)
same,red/green cell ratio (normalised),[2],0.98 (inactive)
same,normalised cell number,[2]; [17],0.98
same,normalised cell number,[2]; [18],0.96
same,remaining activity,[3],103% (inactive)
same,outcome,[6],inactive
same,outcome,[8],inactive
same,outcome,[9],inactive
same,outcome,[10],inactive
same,outcome,[11],inactive
same,outcome,[12],inactive
same,outcome,[13],inactive
same,outcome,[14],inactive
CC(C)NCC(O)COc1ccc(COCCOC(C)C)cc1 (stereo not given),mean signal,[1],229 (inactive)
same,red/green cell ratio (normalised),[2],0.9 (inactive)
same,normalised cell number,[2]; [17],1.05
same,normalised cell number,[2]; [18],0.94
same,remaining activity,[3],120% (inactive)
same,outcome,[7],inactive
same,outcome,[8],inactive
same,outcome,[9],inactive
same,outcome,[12],inactive
same,outcome,[4],inactive
same,z-score,[5]; [19],-0.423 (inactive) and -0.586 (inactive)
same,z-score,[5]; [20],0.385 and -0.329
